Source: PubChem BioAssay (several laboratories)
CTSL1 counter – cathepsin L1 inhibition, PFM18AAP counter-screen; inhibition, % at 5.96 µM; 300,000 compounds, 0.49% hits; recombinant F. hepatica cathepsin L1, Z-Leu-Arg-MCA fluorescence;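 active = inhibition above the mean of all tested compounds plus 3 SD, set per screening campaign, cut at about 17% in these data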;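 note: 0% = plate median of test compound wells and 100% = 1 µM Z-Phe-Ala-diazomethylketone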
HGIII-sPLA2 inh – Blocks human group III sPLA2 activity | inhibition, % at 12.2 µM | 370,000 compounds, 0.56% hits | Q9NZ20 | QFRET BODIPY PC-A2 liposome hydrolysis, fluorescence;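 active = inhibition above mean plus 3 SD of compounds lying within the high and low control bounds, cut at about 19% in these data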;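 note: 0% = median of test compound wells and 100% = no enzyme DMSO wells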
A3A deaminase – blocks human APOBEC3A ssDNA deamination | recombinant A3A, FAM/TAMRA ssDNA deamination fluorescence | inhibition, % at 20 µM | 330,000 compounds, 0.41% hits;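 active = at least 40% inhibition at 20 µM here, with at most 30% in a related deaminase screen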;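 note: plate controls were A3A with DMSO for no effect and wells lacking A3A enzyme for full effect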
Target sequence (P31941 whole entry, looked up): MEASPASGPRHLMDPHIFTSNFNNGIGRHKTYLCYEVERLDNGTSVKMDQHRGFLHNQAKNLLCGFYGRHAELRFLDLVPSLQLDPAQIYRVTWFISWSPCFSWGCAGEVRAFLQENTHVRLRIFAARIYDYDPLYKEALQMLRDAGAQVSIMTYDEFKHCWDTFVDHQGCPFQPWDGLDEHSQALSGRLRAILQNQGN
A3G deaminase – APOBEC3G (human) deaminase inhibition; recombinant A3G, ssDNA deamination FAM/TAMRA fluorescence; 330,000 compounds, 0.28% hits; inhibition, % at 20 µM; Q9HC16; AID 493012;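 active = inhibition of at least 40% at 20 µM, with no more than 30% in the related APOBEC3A deaminase screen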;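 note: plate controls were DMSO wells with A3G for no effect and wells lacking A3G enzyme for full effect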
Target sequence (Q9HC16 whole entry, looked up): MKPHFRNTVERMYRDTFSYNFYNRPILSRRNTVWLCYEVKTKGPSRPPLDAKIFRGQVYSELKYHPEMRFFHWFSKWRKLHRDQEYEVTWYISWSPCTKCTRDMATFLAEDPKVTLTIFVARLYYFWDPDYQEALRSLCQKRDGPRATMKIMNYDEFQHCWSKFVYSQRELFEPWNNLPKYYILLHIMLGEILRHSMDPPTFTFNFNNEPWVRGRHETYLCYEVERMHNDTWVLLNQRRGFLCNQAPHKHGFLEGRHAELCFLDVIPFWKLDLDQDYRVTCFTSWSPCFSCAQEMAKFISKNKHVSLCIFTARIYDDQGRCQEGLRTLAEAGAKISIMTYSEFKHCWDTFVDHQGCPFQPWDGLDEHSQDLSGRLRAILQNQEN
NALP1 inh – NALP1 inhibition. S. cerevisiae NALP1/ASC/caspase-1 growth, X-gal OD620, 72 h. inhibition, % at 10 µM. 280,000 compounds, 0.61% hits. AID 2071; in the data active = inhibition mostly above about 24%, no sharp cut-off; inactive = mostly below about 32%
Numbers without * were called inactive; nt = not tested or not shown; ! = not confirmed by another sample. Rows were chosen to be rich in hits. Some 2% of all compounds tested hit in one or more screens of this group.

SMILES | CTSL1 counter | HGIII-sPLA2 inh | A3A deaminase | A3G deaminase | NALP1 inh
CCc1ccc(NC(=O)C2CCC(CNC(=O)[C@@H]3Cc4ccccc4CN3)CC2)cc1 (stereo not given in full) | -2 | 5 | -2 | -2 | 34*
COc1ccc(-n2c(=O)c3c4c(sc3n3c(=S)[nH]nc23)CCC4)cc1 | 17* | 5 | -8 | 31 | -3
CCc1ccc(-c2cn(-c3nc(C)cc(C)n3)c(=N)o2)cc1 | 61* | -14 | -2 | -4 | 16
NNc1nc2c(Cl)ccc(Cl)c2s1 | -4 | 22* | 1 | 0 | 15
CSc1nc(NCCOCCO)c2sc3nc(-c4ccco4)c4c(c3c2n1)CCC4 | 17* | -7 | 86 | 77 | 1
Cc1ccc(S(=O)(=O)NC(=O)Nc2ccc(OC(F)F)cc2)cc1 | -3 | -6 | -5 | -8 | 36*
Clc1ccsc1-c1ccc2ccccc2n1 | 0 | 4 | 1 | -7 | 44*
Cc1ccc[n+](CC(=O)Nc2cc(C(F)(F)F)ccc2Cl)c1 | 4 | -12 | 3 | 0 | 24
CC(C)c1ccc(S(=O)(=O)/N=C2/C=C(Sc3ncn[nH]3)C(=O)c3ccccc32)cc1 | 101* | nt | nt | nt | 25
C/C(=N\NC(N)=S)C1(C)CCCCC1 | 30* | 10 | 10 | 2 | 18
COc1cccc2c1C(=O)C=C(C)C2=O | 10 | 6 | 3 | -6 | 96*
CCCCC1CCC(/C(N)=N/O)CC1 (stereo not given) | 2 | -6 | -2 | -1 | -8
COC(=O)C[C@@H]1CC[C@H]2[C@@H](COc3ccc(NC(=O)c4ccc(Cl)cc4)cc3C(=O)N2C)O1 | nt | 16 | nt | nt | nt
N#Cc1c(N)sc(=S)c2c1CCN(Cc1ccccc1)C2 | 109* | nt | -2 | 53* | 25
COc1cc2c(cc1OC)C(C1C(=O)CC(C)(C)CC1=O)N(C(=O)CCl)CC2 (stereo not given) | 17* | 2 | 2 | 1 | 26
COc1ccc(C=Nn2c(-c3n[nH]c4c3CCC4)n[nH]c2=S)cc1OCc1ccccc1 | nt | 4 | nt | nt | nt
Cc1ccc2nsnc2c1S(=O)(=O)N1CCOCC1 | 5 | 1 | 3 | -2 | 34*
O=C(CN1C(=O)NC2(CCCC2)C1=O)NCc1ccccc1 | nt | 3 | -3 | -7 | nt
O=C(O)CCNc1cc(N2CCN(C(=O)c3ccco3)CC2)c2noc3c2c1C(=O)c1ccccc1-3 | 22* | 4 | 83 | 87 | 5
Cc1ccc2c(c1)C(CS(=O)(=O)NC1CCCC1)NC2 (stereo not given) | nt | 6 | nt | nt | nt
Clc1ccccc1CN1CCc2sccc2C1 | 22*! | -1 | -3 | -5 | 22
COc1ccc(C(C[N+](=O)[O-])c2c(C)[nH]n(-c3ccccc3)c2=O)cc1 (stereo not given) | 98* | 11 | 0 | -7 | 45*
COCCCNC(=O)C[C@H]1C[C@@]2(C(=O)OC)C(=C[C@H](C(C)C)O[C@@H]2C2CC2)N(Cc2ccc(Cl)cc2Cl)C1=O | nt | 12 | nt | nt | nt
CC(c1ccc(O)cc1)c1cn(C)c2ccccc12 (stereo not given) | nt | -20 | nt | nt | nt
CN1CCc2cccc3c2[C@@H]1Cc1ccc(O)c(O)c1-3 | 1 | nt | 0 | 39 | 86*
SMILES | CTSL1 counter | HGIII-sPLA2 inh | A3A deaminase | A3G deaminase | NALP1 inh
Cc1ccc(NCc2ccncc2)c(Br)c1 | 0 | -3 | -2 | -6 | 32*
COc1ccc2ccccc2c1C(=O)/C=C\c1ccoc1 | 23* | 12 | 6 | -2 | 51
CCOC(=O)c1cc(C)n(CCc2ccccc2)c1C | -1 | -2 | -3 | -1 | -7
COc1ccc(C(=O)NNC(=S)NC(=O)c2cccnc2)cc1 | 1 | 2 | 1 | 11 | -1
COC(=O)Cn1c(C)c(/C=C/c2cc[n+](C)cc2)c2ccccc21 | nt | -7 | 80 | 31 | 16
Nc1ccccc1SCc1ccccc1Cl | 2 | 16 | 2 | -3 | 7
COCCn1c(C)cc(C(=O)COC(=O)c2ccccc2Br)c1C | -5 | -7 | -4 | -10 | 3
COc1cccc(-c2c(-c3ccccc3OC)ncn2Cc2cccc(-c3ccccc3)c2)c1 | nt | -15 | nt | nt | nt
COC(=O)CNC(=O)CNC1(C(=O)NCCc2c[nH]c3ccccc23)CCCCC1 | nt | 2 | nt | nt | nt
COc1cc(NC(=O)Cc2ccc(Cl)cc2)ccc1NC(=O)c1ccco1 | -1 | -23 | -3 | -3 | 38*
CCCCn1c(N)c(N(CC(C)C)C(=O)c2oc3ccc(OCC)cc3c2C)c(=O)[nH]c1=O | 0 | 8 | 4 | 5 | 36*
Cc1ccc2c(c1)Oc1ccc([N+](=O)[O-])cc1C(=O)N2 | -1 | 6 | -1 | -8 | 10
NS(=O)(=O)c1ccc2ccccc2c1 | -1 | 2 | -1 | -2 | 2
COc1ccc(C2c3ccccc3NC3C2C(=O)N(Cc2ccc(OC)cc2OC)[C@H]3Cc2ccccc2)cc1 (stereo not given in full) | nt | 5 | nt | nt | nt
COc1ccc(COC(=O)NNC(=O)c2ccccc2Cl)cc1 | 52* | 2 | -17 | -3 | 0
CC(=O)N1CCCN(C(=O)CCn2nnc3ccccc32)CC1 | nt | 5 | nt | nt | nt
Cc1ccc(S(=O)(=O)N2CCOCC2)cc1NC(=O)CSc1ccc(Cl)cc1 | 1 | -12 | -2 | -8 | nt
Cc1cccc(/C=N/n2c(-c3ccccn3)n[nH]c2=S)c1 | -2 | nt | -1 | 57* | 27
CCc1cccc(NS(=O)(=O)c2ccc3c(c2)NC(=O)CC(=O)N3)c1 | 0 | 2 | -2 | -5 | 36*
Cc1ccc(S(=O)(=O)/N=C2/C=C(Sc3ncn[nH]3)C(=O)c3ccccc32)c(C)c1 | 103* | nt | nt | nt | 24
CCOC(=O)/C(=C\c1ccc(Cl)cc1)c1nc2sc(C)c(C)c2c(=O)[nH]1 | -4 | -32 | -4 | 6 | 44*
CC1(C)CC(N=C2C([N+](=O)[O-])=CC=C3C2=NC2(CCCCC2)N3O)CC(C)(C)N1 | 0 | -10 | 0 | 0 | 1
COc1ccc([N+](=O)[O-])cc1NC(=O)C(C)N(C)Cc1ccc(Br)cc1 (stereo not given) | -2 | 5 | 1 | -3 | 43
O=[N+]([O-])c1ccc2nc(COCc3nc4ccccc4[nH]3)[nH]c2c1 | nt | 0 | nt | nt | nt
COc1cccc(/C=N/NC(=S)NCCc2ccccc2)c1OC | nt | 7 | nt | nt | -8
CCOC(=O)C1=C(C)Nc2nnnn2C1c1c[nH]c2ccccc12 (stereo not given) | -1 | -15 | -2 | -5 | 46*
COc1cccc(C(NC(C)=O)c2ccc3cccnc3c2O)c1 (stereo not given) | 1 | 1 | 2 | -1 | 8
